BAZ2B block: blocks human BAZ2B | AID 504333 | Q9UIF8 | actives 4.4% (n = 360,000) | Potency, µM (series often up to 114 µM), for inactives: at the top dose activity change, negative = inhibition, actives largely listed as inhibitors | AlphaScreen BAZ2B-H3K14Ac peptide displacement; note: % is set by controls: 0 for no effect and ±100 for the full control effect; nearly all actives have a fitted effect of over 60% in size
Target sequence (Q9UIF8 whole entry, looked up): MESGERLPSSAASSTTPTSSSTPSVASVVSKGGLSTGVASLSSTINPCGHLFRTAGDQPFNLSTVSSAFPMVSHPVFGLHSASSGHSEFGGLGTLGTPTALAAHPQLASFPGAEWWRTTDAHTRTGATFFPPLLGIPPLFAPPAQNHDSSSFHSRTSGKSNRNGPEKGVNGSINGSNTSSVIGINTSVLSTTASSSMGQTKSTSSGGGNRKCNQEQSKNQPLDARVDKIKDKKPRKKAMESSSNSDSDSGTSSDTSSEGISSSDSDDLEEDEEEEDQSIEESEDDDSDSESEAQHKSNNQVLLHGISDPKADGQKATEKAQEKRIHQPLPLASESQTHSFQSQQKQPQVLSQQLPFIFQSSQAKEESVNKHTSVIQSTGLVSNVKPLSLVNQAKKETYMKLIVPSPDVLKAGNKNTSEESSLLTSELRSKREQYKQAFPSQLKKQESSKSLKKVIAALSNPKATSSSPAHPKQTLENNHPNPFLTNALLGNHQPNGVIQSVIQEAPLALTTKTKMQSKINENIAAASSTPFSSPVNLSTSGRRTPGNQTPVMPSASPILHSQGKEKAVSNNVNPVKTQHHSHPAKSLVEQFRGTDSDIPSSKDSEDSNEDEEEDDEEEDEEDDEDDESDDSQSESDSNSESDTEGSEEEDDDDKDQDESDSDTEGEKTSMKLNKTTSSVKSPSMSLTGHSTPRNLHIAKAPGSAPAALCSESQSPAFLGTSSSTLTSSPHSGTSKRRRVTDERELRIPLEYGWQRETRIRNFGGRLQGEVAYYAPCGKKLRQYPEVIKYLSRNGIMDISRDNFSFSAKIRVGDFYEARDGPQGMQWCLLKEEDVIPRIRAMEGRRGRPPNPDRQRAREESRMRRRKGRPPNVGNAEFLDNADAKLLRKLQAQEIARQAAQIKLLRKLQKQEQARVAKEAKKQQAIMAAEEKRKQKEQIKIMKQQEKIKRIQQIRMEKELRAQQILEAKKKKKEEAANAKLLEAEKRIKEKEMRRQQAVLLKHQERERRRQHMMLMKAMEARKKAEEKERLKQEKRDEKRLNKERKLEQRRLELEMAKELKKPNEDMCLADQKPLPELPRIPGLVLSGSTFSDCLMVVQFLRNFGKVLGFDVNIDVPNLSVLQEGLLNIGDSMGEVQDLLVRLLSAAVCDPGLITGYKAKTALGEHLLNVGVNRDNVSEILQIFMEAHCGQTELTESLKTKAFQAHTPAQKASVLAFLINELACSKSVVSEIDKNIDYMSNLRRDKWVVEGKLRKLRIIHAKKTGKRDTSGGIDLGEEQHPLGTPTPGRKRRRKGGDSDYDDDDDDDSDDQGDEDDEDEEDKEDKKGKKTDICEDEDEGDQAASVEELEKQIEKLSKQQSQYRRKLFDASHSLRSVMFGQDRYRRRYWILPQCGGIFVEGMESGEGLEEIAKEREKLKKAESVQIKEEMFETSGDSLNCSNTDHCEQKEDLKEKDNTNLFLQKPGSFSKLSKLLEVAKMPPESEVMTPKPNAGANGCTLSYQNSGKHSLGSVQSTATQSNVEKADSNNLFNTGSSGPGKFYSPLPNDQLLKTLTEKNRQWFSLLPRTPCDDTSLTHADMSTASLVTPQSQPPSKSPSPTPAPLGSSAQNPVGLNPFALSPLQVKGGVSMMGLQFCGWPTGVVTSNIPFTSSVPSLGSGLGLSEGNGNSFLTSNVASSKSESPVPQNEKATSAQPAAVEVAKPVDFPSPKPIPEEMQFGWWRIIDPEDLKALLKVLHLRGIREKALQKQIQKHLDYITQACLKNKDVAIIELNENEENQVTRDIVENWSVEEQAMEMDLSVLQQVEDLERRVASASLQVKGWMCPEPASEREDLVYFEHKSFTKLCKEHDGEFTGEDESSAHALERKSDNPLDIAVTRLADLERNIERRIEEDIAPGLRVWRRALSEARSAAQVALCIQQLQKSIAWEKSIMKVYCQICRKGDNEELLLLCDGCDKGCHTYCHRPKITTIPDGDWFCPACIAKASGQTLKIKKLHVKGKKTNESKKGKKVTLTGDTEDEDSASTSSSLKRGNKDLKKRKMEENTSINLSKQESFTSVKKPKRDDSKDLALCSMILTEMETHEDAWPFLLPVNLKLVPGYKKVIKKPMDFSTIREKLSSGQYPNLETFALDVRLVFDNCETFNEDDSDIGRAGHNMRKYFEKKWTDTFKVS
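Protein-peptide AlphaScreen: BAZ2B 50 nM, b-H3K14Ac 50 nM, 1x PBS pH 7.4 + 0.01% Tween-20. Preincubation 30 min RT; cpd 30 min RT (top 110 uM); beads 20 min RT, light-protected.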
JMJD2A Tudor inh: JMJD2A Tudor domain (human) inhibition | O75164 | AlphaScreen JMJD2A-Tudor / H3K4me3 peptide binding | Potency, µM (doses to about 114 µM), for inactives: at the highest dose activity change, negative = inhibition, most hits filed as inhibitors | actives 4.4% (n = 390,000); note: % is set by controls: 0 for no effect and ±100 for the full control effect; nearly all actives have a fitted effect of over 50% in size
12-LOX inh: ALOX12 (human) lipoxygenase inhibition; purified 12hLO, xylenol orange hydroperoxide absorbance; Potency, µM (series often up to 108 µM), without a hit: top-dose activity change, negative = inhibition, most hits filed as inhibitors; actives 1.1% (n = 580,000); note: % is set by controls: 0 for no effect and ±100 for the full control effect
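Purified human 12hLO at 150 nM in 25 mM Hepes, 0.01% Triton X-100, pH 7.0, preincubated 15 min at room temperature with compound. Reaction started with 40 uM arachidonic acid, 30 min at room temperature. Hydroperoxide measured by Fe-xylenol orange, 573/405 nm absorbance ratio.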
HP1b chromo inh: HP1-beta chromodomain-methylated histone interaction inhibition. Potency, µM (top dose mostly 114 µM), without a hit: at the highest dose activity change, negative = inhibition, actives largely listed as inhibitors. AlphaScreen HP1-beta / biotin-H3K9me3 peptide binding. actives 0.56% (n = 390,000). P83916; note: nearly all actives have a fitted effect of over 70% in size
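Compound inhibition of the preformed complex between 50 nM HP1-beta and 50 nM biotinylated H3K9me3 peptide was read by AlphaScreen. Buffer was PBS pH 7.4 with 0.01% Tween-20. Incubations ran 30 min at room temperature, with 10 ug/mL donor/acceptor beads.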
PLK1 PBD inh: PLK1 (human) polo-box domain binding inhibition; Plk1 PBD binding of FITC phosphopeptide, fluorescence polarization; Potency, µM, for the others: max response, negative = inhibition, actives largely listed as inhibitors; actives 2.8% (n = 360,000); note: series mostly up to about 57 µM; % is set by controls: 0 for no effect and ±100 for the full control effect; nearly all actives have a fitted effect of over 65% in size
G9a block: inhibitors of human histone lysine methyltransferase G9a. G9a H3K9 monomethylation, AlphaScreen, 2 h. Potency, µM (top dose mostly 102 µM), inactives show top-dose activity, negative = inhibition, hits mostly inhibitors. actives 8.8% (n = 350,000); note: % is set by controls: 0 for no effect and ±100 for the full control effect; nearly all actives have a fitted effect of over 75% in size
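Chemiluminescent proximity detection of H3K9 monomethylation, read after 10 min bead incubation in the dark. Reaction: 20 nM G9a, 500 nM biotin-H3K9 peptide, 20 uM SAM cofactor, 2 h, room temperature, following 15 min enzyme-compound preincubation.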
* marks the source's active call; other numbers are inactive results; ? = inconclusive; . = no result given; [ ] = another dose, or the depositor's remark. Only some compounds are listed: those with a hit (about 9% of all), similar ones and a draw of the others. Calls come from the whole dose curve; as a rule, active = well fitted curve in the direction sought with a large enough effect; inconclusive = small, poorly fitted or top-dose-only effect, or another doubt; inactive = no such curve, though single readings can be large; an effect the other way counts as inactive or inconclusive. Potency is the fitted concentration of half-maximal effect.

SMILES | BAZ2B block | JMJD2A Tudor inh | 12-LOX inh | HP1b chromo inh | PLK1 PBD inh | G9a block
c1ccc(NCCc2ccccn2)cc1 | . | -17% | -23% | 5%[57 µM] | 2% | .
CCOc1ccc(C(=O)NC(=S)Nc2ccc(N3CCCCC3)cc2)cc1[N+](=O)[O-] | 8.9µM* | ? | ? | 11µM* | 6µM* | 6.3µM*
CCn1c(SCC(=O)N2CCN(c3ccccc3)CC2)nnc1-c1ccncc1 | 9% | . | . | . | . | 1.8µM*
O=C(O)Cn1nc(C2CCOCC2)nc1C1CNC(=O)C1 (centres undefined) | . | . | -1% | . | . | .
CCCNC(=O)/C=C/c1ccc(C(C)C)cc1 | 8% | -4% | ? | 44% | 1% | 14%[59 µM]
COc1ccc(Cl)cc1NC(=O)Cn1nnc(C(=O)NCCc2ccc(OC)c(OC)c2)c1N | -13% | -22% | -34% | 13%[57 µM] | -3% | 12%
COc1cccc(CNC(=O)N2c3ccccc3CC2c2nc(C(C)C)no2)c1 (centres undefined) | . | . | -3% | . | . | .
CC1=NC(=O)C(N=Nc2ccccc2C(=O)O)N1c1ccccc1 (centres undefined) | 28µM* | ? | -3% | -13% | ? | -12%[12.7 µM]
Cc1ccc(C2CC(C(F)(F)F)n3ncc(C(=O)NCc4ccco4)c3N2)cc1 (centres undefined) | ? | ? | ? | -15% | 4% | 45µM*
COc1ccc(/C=C/C2=CC(C)(C)NC(=S)N2)cc1 | -14% | -8%[57.1 µM] | ? | 14% | -14% | 8.9µM*
O=C(CSc1nnc(-c2ccc(OC(F)F)cc2)o1)NCc1cccs1 | -6% | 19% | 13% | 34% | 0% | 10%[12.7 µM]
O=C(NC1CCCCC1)c1ccc(COc2ccccc2)o1 | -4% | -13% | -24% | 12% | -5% | -27%
Nc1nc(=S)c2ncn(C3CCCCC3)c2[nH]1 | . | ? | 50µM* | 15%[57 µM] | -20% | .
Cc1ccc(NC(=O)Cn2cc(C=O)c3ccccc32)cc1C | 7% | -9% | 0% | 39% | -13% | 38%
Clc1ccc2nc(N3CCC(NC4CCSC4)CC3)sc2c1 (centres undefined) | . | . | -30% | . | . | .
Cc1ccc2cc(/C=C3\N=C(c4ccccc4)OC3=O)c(N3CCOCC3)nc2c1 | -1% | -10%[11.4 µM] | ? | -6% | -22% | -31%
O=C1NC[C@@H](CCCCN2CCN(CCc3ccc(O)cc3)C(=O)C2=O)N(CCC2CCCCC2)C1=O | . | . | ? | . | 1% | .
O=C(Nc1ccnc(-c2cccnc2)n1)c1ccc(F)cc1 | -1% | . | . | . | . | ?
Cn1c(SCC(=O)N2CCN(c3ccccc3)CC2)nnc1-c1ccccc1 | -20% | -8% | -12% | 21% | 1% | 50µM*
O=C1C(=O)N(Cc2cccnc2)C(c2cccc(O)c2)/C1=C(\O)c1ccc2c(c1)OCCO2 (centres undefined) | ? | 13% | -21% | 33% | -8% | 35µM*
COC(=O)c1ccc(C)c(S(=O)(=O)Oc2ccc3ccc(=O)oc3c2)c1 | . | . | -2% | . | . | .
COc1ccc(OC)c(-n2c(-c3ccc(O)cc3O)n[nH]c2=S)c1 | -8% | 4µM* | ? | 10% | -26% | .
O=C(CCCCC(=O)NCCCc1ccccc1)NCCCc1ccccc1 | -5% | 7% | 1% | 34% | 0% | .
COCc1ccc(O)c2ncccc12 | 1.8µM* | 40µM* | 23% | 51% | -5% | ?
CNC(=O)c1cc(OCC(F)(F)F)ccc1OCC(F)(F)F | -17% | -6% | 6% | 69% | 1% | -25%
SMILES | BAZ2B block | JMJD2A Tudor inh | 12-LOX inh | HP1b chromo inh | PLK1 PBD inh | G9a block
O=C(CSc1nc2ccc(Cl)cc2[nH]1)c1ccc2c(c1)OCO2 | 50µM* | 22µM* | 11µM* | 22% | -3% | 35µM*
COC(=O)C1=C(C)NC(=O)/C1=C\c1cc(C)n(-c2ccccc2C)c1C | 45µM* | 45µM* | ? | -68% | -15% | 45µM*
Cc1ccc(S(=O)(=O)Nc2cccc(C(=O)NCC(c3ccccc3)N(C)C)c2)cc1F (centres undefined) | -11% | -22% | ? | -1% | -14% | -38%
COc1ccc(C)cc1-n1c(-c2ccncc2)n[nH]c1=S | 1% | 20µM* | -9% | 41% | -1% | ?
COc1ccc(NC(=O)c2cc(-c3cc(F)ccc3OC)n[nH]2)cn1 | . | . | ? | . | -12% | .
CN(CC(=O)Nc1c(Cl)cccc1Cl)C(=O)CCC1CCCC1 | 2% | -6% | 9% | 18% | 0% | .
CC(C)(C)S(=O)(=O)/C(C#N)=N/Nc1ccc(C#N)cc1 | 71µM* | -23% | 21% | 22% | -12% | -34%
CCC(=O)Nc1nc(C)c(-c2csc(Nc3cccc(O)c3)n2)s1 | ? | 40µM* | ? | -14% | ? | 40µM*
Cc1onc(-c2ccccc2)c1-c1nnc(CN2CCN(S(=O)(=O)c3ccccc3F)CC2)o1 | 1% | -13% | ? | 29% | -2% | 11%[59 µM]
O=C(CN(c1cccc(Br)c1)S(=O)(=O)c1ccccc1)N/N=C/c1cc([N+](=O)[O-])ccc1O | . | 50µM* | 329% | -12% | ? | .
CCN(CC)CCN1c2ccccc2Sc2ccccc21 | 71µM* | 2.8µM* | -92% | 45µM* | -4% | ?
CN(C)S(=O)(=O)c1ccc(C(=O)NCC(c2cccs2)N2CCOCC2)cc1 (centres undefined) | ? | -8% | -14% | 8% | -9% | ?
CCCCCCOc1ccc(N2C(=O)CC(SCCN)C2=O)cc1 (centres undefined) | -31% | -21% | -23% | 54% | -7% | ?
COCc1cccc(-c2csc(C(C)(O)c3ccccc3)n2)c1 (centres undefined) | . | . | 6% | . | -2% | .
COc1ccc(NC(=O)N2CCC(C(=O)c3ccc(F)cc3)CC2)cc1 | 3%[57.1 µM] | -9% | -13% | 30% | -1% | 11%[59 µM]
NC(=O)N1N=C2/C(=C/c3ccccc3)CCCC2C1c1ccccc1 (centres undefined) | -17% | -23% | ? | -3% | -3% | 10%
O=C(CCS(=O)(=O)c1ccccc1)Nc1ncc([N+](=O)[O-])s1 | -1% | -6% | 0% | 7% | -45% | 45µM*
C/C(=N\NC(=O)c1cccc(S(=O)(=O)Nc2ccccc2Cl)c1)c1ccco1 | -4% | -17% | -2% | 19% | -5% | 46%[59 µM]
OC(C#CCN1CCC(c2ccccc2)C1)(c1ccccc1)C1CCCCC1 (centres undefined) | . | . | 0.89µM* | . | . | .
CC(C(=O)NC1C(=O)N2C(C(=O)O)=C(CSc3nnnn3C)CSC12)n1cc(Br)cn1 (centres undefined) | 50µM* | -23% | -14% | 21% | -22% | 28µM*
CN(Cc1cccc(-c2nn[nH]n2)c1)C(=O)c1ccc(C2CCCNC2)cc1 (centres undefined) | . | . | 12% | . | . | .
